Among the data in ChEMBL document CHEMBL3433997, “St. Jude Leishmania screening dataset” (2016) are inhibition values, retold here.

The target in one experiment is Solute carrier family 2, facilitated glucose transporter member 1 (Homo sapiens) (UniProt P11166). Description: ST_JUDE_LEISH: Cytotoxicity at 2uM final concentration against transgenic Leishmania Mexicana promastigotes LmGLUT1 that are glucose transport deficient and complemented with the human glucose transporter GLUT1. Activity is measured by DNA content using SYBR green in vitro. Type of experiment: functional.
Solute carrier family 2, facilitated glucose transporter member 1 (Homo sapiens), sequence (P11166 whole entry): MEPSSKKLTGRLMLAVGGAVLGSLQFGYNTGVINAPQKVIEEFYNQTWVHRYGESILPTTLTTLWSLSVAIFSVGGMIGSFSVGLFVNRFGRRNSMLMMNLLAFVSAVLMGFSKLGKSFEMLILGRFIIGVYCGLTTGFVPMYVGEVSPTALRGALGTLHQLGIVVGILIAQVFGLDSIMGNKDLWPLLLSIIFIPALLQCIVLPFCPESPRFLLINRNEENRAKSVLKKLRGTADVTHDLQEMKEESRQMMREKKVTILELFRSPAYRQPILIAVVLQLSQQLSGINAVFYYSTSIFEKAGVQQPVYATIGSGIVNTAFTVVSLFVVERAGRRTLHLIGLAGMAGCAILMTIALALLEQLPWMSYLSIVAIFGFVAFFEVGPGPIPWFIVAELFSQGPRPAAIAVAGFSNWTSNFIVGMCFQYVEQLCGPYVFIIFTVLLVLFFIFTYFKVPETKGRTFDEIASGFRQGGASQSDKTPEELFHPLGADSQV
In general, inhibition refers to the relative decrease from the control value, in per cent. As for `CN1CCCC1CCNc1ncc2c(-c3ccc(NC(=O)Nc4cc(C(F)(F)F)ccc4F)c(F)c3)nn(C)c2n1` (stereo not given), the inhibition is -1.71%.

Turning to `O=C(N[C@H]1CCN(Cc2ccc(OC3CCN(Cc4ccccc4)CC3)c(Cl)c2)C1)c1ccc(Cl)c(Cl)c1`, the inhibition was 0.44%.

Turning to `CC(CN(C)C)Oc1ccc2nc(-c3cccc(OCc4ccccc4)c3)[nH]c2c1C#N` (stereo not given), the inhibition was -1.18%.

With `CCCCCCCN1CC[C@@H](CCCc2ccnc3ccc(OCC4CCCNC4)cc23)[C@@H](CC)C1` (stereo not given in full), the inhibition amounted to 4.6%.

As to `CCOc1ccc(-c2noc(-c3c[nH]c4ccccc4c3=O)n2)cc1`, the inhibition came to 1.69%.

For `Cc1cc(Cl)c(S(=O)(=O)N2CCc3ccccc32)cc1OCC(=O)NC1CCCCC1`, the inhibition is 2.33%.

As for `CC(C)NC[C@@H](O)[C@H](Cc1ccccc1)NC(=O)c1cc2c3c(c1)c(C(C)C)cn3CCS(=O)(=O)N2C`, the inhibition was 2.21%.

Take `O=C(Nc1cccc(C2=NCCCN2)c1)Nc1cccc(C2=NCCCN2)c1`: the inhibition was 2.31%.

Take `Cc1nc(C)c(-c2ccc(Br)cc2)c(O)c1Br`: the inhibition was -0.12%.

On to `CCCN1CCC2(CC1)NC(C(=O)NCCC(C)C)Cc1c2[nH]c2cc(Cl)ccc12` (stereo not given), for which the inhibition was found to be 6.25%.

On to `COc1ccc(CCn2c(C3CCCCC3)nc3oc4ccccc4c(=O)c3c2=O)cc1`, for which the inhibition worked out at 3%.

With `COc1ccc2nccc([C@H](O)CN3CCC(NCc4cc(C)c5c(c4)OCCO5)CC3)c2n1`, the inhibition stood at 5.84%.

Consider `O=C(Nc1cccc(C(F)(F)F)c1)c1cccc(S(=O)(=O)NC2CCN(CC3CCCCC3)C2)c1` (stereo not given), for which the inhibition was found to be 0.18%.

In the case of `CN(C)CCOc1ccc(-c2cc(-c3ccc(Cl)c(O)c3)c(-c3ccnc(N)n3)o2)cc1`, the inhibition turned out to be 2.11%.

For the molecule `CC(=O)N(C)c1ccc(C(=O)Nc2cccc(-c3cccc(-c4nc5cccc(C)c5[nH]4)c3)c2)cc1`, the inhibition is 3.67%.

With `CC1(C)CCC(C)(C)c2c1ccc(C1CCN(CCCCNC(=O)c3ccc(-c4ccc(C#N)cc4)cc3)CC1)c2OCC(N)=O`, the inhibition was 3.73%.

With `CC(C)N1CCC(N(Cc2ccc(-c3ccc(Cl)cc3)cc2)C(=O)Cn2c(CCc3cccc(F)c3F)cc(=O)c3ccccc32)CC1`, the inhibition stood at 2.59%.

Consider `CN(C)CCCOc1c(C(C)(C)C)cc(-c2cc(C(C)(C)C)c(OCCCN(C)C)c(C(C)(C)C)c2)cc1C(C)(C)C`, for which the inhibition amounted to 7.07%.

In the case of `CC(=NNC(=N)N)c1ccc2c(ccc3ccccc32)c1`, the inhibition stood at 2.47%.

Take `Cc1cc(C)cc(OCC(O)CN(CCN2CCOCC2)C(=O)Nc2ccc(Br)cc2)c1` (stereo not given): the inhibition turned out to be 12.2%.

`CC(=O)NCCNc1nccc(N2CCc3ncnc(Nc4ccc(OCc5ccccn5)c(Cl)c4)c3C2)n1`: the inhibition is 0.91%.

For `CC(C)NCc1cccc(-c2ccc(NC(=O)c3ccc(F)cc3)cc2)c1`, the inhibition was 3.19%.

For the molecule `Cc1cc(NCCC(=O)NCCOc2ccccc2)nc(NCCOc2ccccc2)n1`, the inhibition was found to be 3.09%.

For the molecule `COc1cc2c(cc1S(=O)(=O)c1ccc(NC(=O)c3cc4ccccc4s3)cc1)CCN(C)CC2`, the inhibition is -1.48%.

With `CN1CCC(NCc2ccc(-c3cccc(S(=O)(=O)NCc4ccccc4)c3)cc2)CC1`, the inhibition worked out at 2.23%.

As for `Cc1cc(F)ccc1[C@H]1CNCCN1C(=O)N(C)[C@@H](C)c1cc(C(F)(F)F)cc(C(F)(F)F)c1`, the inhibition is -0.55%.

With `CNCCNCc1ccc(-c2ccc(-c3nc4cc(C(F)(F)F)ccc4[nH]3)s2)cc1`, the inhibition amounted to 2.21%.

In the case of `CCc1cn2c3c(cc(C(=O)N[C@@H](Cc4ccccc4)[C@H](O)CNC4CCC4)cc13)N(C)S(=O)(=O)CC2`, the inhibition came out at 2.42%.

In the case of `CCOc1cc(C)ccc1C1CCN(CCN2CCC(CNC(=O)c3ccc(-c4ccc(C(F)(F)F)cc4)cc3)CC2)CC1`, the inhibition worked out at 0.7%.

For `CN1C(C)(C)CC(NC(=O)c2ccc(-c3cc4cc(Cl)c(Cl)cc4[nH]3)o2)CC1(C)C`, the inhibition is 4.77%.

Turning to `COc1ccc2ncc(F)c(CCN3CCC(NCc4cc5c(cn4)OCCS5)CC3)c2c1`, the inhibition is 57.8%.

`COc1ccc2nccc([C@@H](O)CN3CCC(NCc4nc5c(C#N)cccc5[nH]4)CC3)c2c1`: the inhibition amounted to 3.6%.

Consider `CCCCCN1CCCCC(NS(=O)(=O)c2ccc(C(=O)Nc3ccc(C(F)(F)F)cc3)cc2)C1` (stereo not given), for which the inhibition was 0.12%.

`COc1cc(OC)nc(C(Sc2ccc(NC(=O)c3cccs3)cc2)c2ccccc2)n1` (stereo not given): the inhibition stood at 6.79%.

`O=C(Nc1ccc(C(=O)OCC(c2ccccc2)c2ccccc2)cc1)N[C@@H](Cc1ccc(O)cc1)C(=O)NC1CCN(Cc2ccc(O)cc2)C1` (stereo not given in full): the inhibition is -0.47%.

On to `Cc1[nH]c(CNCCCNc2cc(=O)c3ccccc3[nH]2)c(Br)c1Br`, for which the inhibition is 0.62%.

`CC(C)Nc1nc(NCCc2c[nH]cn2)nc(Nc2ccc(Oc3ccccc3)cc2)n1`: the inhibition amounted to 2.08%.

Take `O=C(NCc1cccs1)[C@H](Cc1ccccc1)Nc1ccnc(NCC2CCCCC2)n1`: the inhibition came to 11.9%.

In the case of `COc1ccc2ncc(Cl)c([C@@H](O)CN3CCC(NCc4cc5c(cn4)OCCO5)CC3)c2c1`, the inhibition stood at 9.54%.

As for `Cc1cccc2nc(-c3ccc(-c4cccc(NC(=O)Nc5ccc(F)c(F)c5F)c4)cc3)[nH]c12`, the inhibition was 2.29%.

For the next experiment, the target named is Hexose transporter 1 (Plasmodium falciparum) (UniProt O97467). As to the kind of experiment: ST_JUDE_LEISH: Cytotoxicity at 2uM final concentration against transgenic Leishmania Mexicana promastigotes LmPfHT that are glucose transport deficient and complemented with the Plasmodium falciparum hexose transporter. Activity is measured by DNA content using SYBR green in vitro. Type of experiment: functional.
Turning to `CN1CCCC1CCNc1ncc2c(-c3ccc(NC(=O)Nc4cc(C(F)(F)F)ccc4F)c(F)c3)nn(C)c2n1` (stereo not given), the inhibition was 0.21%.

As for `O=C(N[C@H]1CCN(Cc2ccc(OC3CCN(Cc4ccccc4)CC3)c(Cl)c2)C1)c1ccc(Cl)c(Cl)c1`, the inhibition came out at 2.06%.

Consider `CC(CN(C)C)Oc1ccc2nc(-c3cccc(OCc4ccccc4)c3)[nH]c2c1C#N` (stereo not given), for which the inhibition turned out to be 0.94%.

Consider `CCCCCCCN1CC[C@@H](CCCc2ccnc3ccc(OCC4CCCNC4)cc23)[C@@H](CC)C1` (stereo not given in full), for which the inhibition was found to be 3.17%.

In the case of `CCOc1ccc(-c2noc(-c3c[nH]c4ccccc4c3=O)n2)cc1`, the inhibition was -0.34%.

Turning to `Cc1cc(Cl)c(S(=O)(=O)N2CCc3ccccc32)cc1OCC(=O)NC1CCCCC1`, the inhibition was 1.17%.

Turning to `CC(C)NC[C@@H](O)[C@H](Cc1ccccc1)NC(=O)c1cc2c3c(c1)c(C(C)C)cn3CCS(=O)(=O)N2C`, the inhibition was 2.85%.

Turning to `O=C(Nc1cccc(C2=NCCCN2)c1)Nc1cccc(C2=NCCCN2)c1`, the inhibition was 1.94%.

For `Cc1nc(C)c(-c2ccc(Br)cc2)c(O)c1Br`, the inhibition was -1.35%.

For the molecule `CCCN1CCC2(CC1)NC(C(=O)NCCC(C)C)Cc1c2[nH]c2cc(Cl)ccc12` (stereo not given), the inhibition worked out at 6.94%.

Turning to `COc1ccc(CCn2c(C3CCCCC3)nc3oc4ccccc4c(=O)c3c2=O)cc1`, the inhibition stood at 5.28%.

As for `COc1ccc2nccc([C@H](O)CN3CCC(NCc4cc(C)c5c(c4)OCCO5)CC3)c2n1`, the inhibition came out at 8.31%.

In the case of `O=C(Nc1cccc(C(F)(F)F)c1)c1cccc(S(=O)(=O)NC2CCN(CC3CCCCC3)C2)c1` (stereo not given), the inhibition is -0.46%.

Take `CN(C)CCOc1ccc(-c2cc(-c3ccc(Cl)c(O)c3)c(-c3ccnc(N)n3)o2)cc1`: the inhibition was determined as 2.73%.

Consider `CC(=O)N(C)c1ccc(C(=O)Nc2cccc(-c3cccc(-c4nc5cccc(C)c5[nH]4)c3)c2)cc1`, for which the inhibition was 3.97%.

On to `CC1(C)CCC(C)(C)c2c1ccc(C1CCN(CCCCNC(=O)c3ccc(-c4ccc(C#N)cc4)cc3)CC1)c2OCC(N)=O`, for which the inhibition was 4.26%.

In the case of `CC(C)N1CCC(N(Cc2ccc(-c3ccc(Cl)cc3)cc2)C(=O)Cn2c(CCc3cccc(F)c3F)cc(=O)c3ccccc32)CC1`, the inhibition came to 2.15%.

As for `CN(C)CCCOc1c(C(C)(C)C)cc(-c2cc(C(C)(C)C)c(OCCCN(C)C)c(C(C)(C)C)c2)cc1C(C)(C)C`, the inhibition was 4.77%.

Turning to `CC(=NNC(=N)N)c1ccc2c(ccc3ccccc32)c1`, the inhibition is 1.59%.

On to `Cc1cc(C)cc(OCC(O)CN(CCN2CCOCC2)C(=O)Nc2ccc(Br)cc2)c1` (stereo not given), for which the inhibition was found to be 9.85%.

`CC(=O)NCCNc1nccc(N2CCc3ncnc(Nc4ccc(OCc5ccccn5)c(Cl)c4)c3C2)n1`: the inhibition amounted to 1.71%.

As for `CC(C)NCc1cccc(-c2ccc(NC(=O)c3ccc(F)cc3)cc2)c1`, the inhibition is 3.2%.

`Cc1cc(NCCC(=O)NCCOc2ccccc2)nc(NCCOc2ccccc2)n1`: the inhibition is -0.07%.

`COc1cc2c(cc1S(=O)(=O)c1ccc(NC(=O)c3cc4ccccc4s3)cc1)CCN(C)CC2`: the inhibition came out at 3.2%.

As for `CN1CCC(NCc2ccc(-c3cccc(S(=O)(=O)NCc4ccccc4)c3)cc2)CC1`, the inhibition worked out at 3.01%.

Turning to `Cc1cc(F)ccc1[C@H]1CNCCN1C(=O)N(C)[C@@H](C)c1cc(C(F)(F)F)cc(C(F)(F)F)c1`, the inhibition is -0.16%.

Regarding `CNCCNCc1ccc(-c2ccc(-c3nc4cc(C(F)(F)F)ccc4[nH]3)s2)cc1`, the inhibition worked out at 0.84%.

`CCc1cn2c3c(cc(C(=O)N[C@@H](Cc4ccccc4)[C@H](O)CNC4CCC4)cc13)N(C)S(=O)(=O)CC2`: the inhibition is 5.19%.

Take `CCOc1cc(C)ccc1C1CCN(CCN2CCC(CNC(=O)c3ccc(-c4ccc(C(F)(F)F)cc4)cc3)CC2)CC1`: the inhibition is 2.7%.

Turning to `CN1C(C)(C)CC(NC(=O)c2ccc(-c3cc4cc(Cl)c(Cl)cc4[nH]3)o2)CC1(C)C`, the inhibition came to 4.2%.

On to `COc1ccc2ncc(F)c(CCN3CCC(NCc4cc5c(cn4)OCCS5)CC3)c2c1`, for which the inhibition is 66.5%.

In the case of `COc1ccc2nccc([C@@H](O)CN3CCC(NCc4nc5c(C#N)cccc5[nH]4)CC3)c2c1`, the inhibition was 3.33%.

As for `CCCCCN1CCCCC(NS(=O)(=O)c2ccc(C(=O)Nc3ccc(C(F)(F)F)cc3)cc2)C1` (stereo not given), the inhibition worked out at 2.98%.

On to `COc1cc(OC)nc(C(Sc2ccc(NC(=O)c3cccs3)cc2)c2ccccc2)n1` (stereo not given), for which the inhibition was 4.81%.

For the molecule `O=C(Nc1ccc(C(=O)OCC(c2ccccc2)c2ccccc2)cc1)N[C@@H](Cc1ccc(O)cc1)C(=O)NC1CCN(Cc2ccc(O)cc2)C1` (stereo not given in full), the inhibition was -1.74%.

As to `Cc1[nH]c(CNCCCNc2cc(=O)c3ccccc3[nH]2)c(Br)c1Br`, the inhibition worked out at 1.85%.

On to `CC(C)Nc1nc(NCCc2c[nH]cn2)nc(Nc2ccc(Oc3ccccc3)cc2)n1`, for which the inhibition is 2.71%.

Take `O=C(NCc1cccs1)[C@H](Cc1ccccc1)Nc1ccnc(NCC2CCCCC2)n1`: the inhibition was found to be 10.5%.

On to `COc1ccc2ncc(Cl)c([C@@H](O)CN3CCC(NCc4cc5c(cn4)OCCO5)CC3)c2c1`, for which the inhibition was 10.5%.

`Cc1cccc2nc(-c3ccc(-c4cccc(NC(=O)Nc5ccc(F)c(F)c5F)c4)cc3)[nH]c12`: the inhibition was 3.05%.
